Measured values as given in PubChem BioAssay (NCATS).
Inconclusive results are not listed. The source made the active and inactive calls. The call rests on the fitted dose curve; in most records, active means well fitted inhibition curve with a large enough effect; inconclusive means small, poorly fitted or top-dose-only effect; inactive means no such curve, though single readings can be large or run the other way.

Test: Primary qHTS for small molecule stabilizers of the endoplasmic reticulum resident proteome: Secreted ER Calcium Modulated Protein (SERCaMP) assay (AID 1508630)
Details: SH-SY5Y GLuc-SERCaMP (Gaussia luciferase released on ER calcium loss) secretion, thapsigargin, luminescence; series mostly up to 38.4 µM; activity change, negative = inhibition: at the top concentration
Summary of the method: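 The SH-SY5Y reporter protocol was run at 3 concentrations up to 38.3 uM (primary) or 11 concentrations (follow-up): 16 h compound, 100 nM thapsigargin for 4 h, then extracellular luciferase luminescence.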
On the % scale 0 is the no-effect control and ±100 the full control effect.

Activity change, negative = inhibition, inactive:
CCCCCCCC/C=C\CCCCCCCC(=O)OCC(CO)OC(=O)CCCCCCC/C=C\CCCCCCCC (configuration not stated) 17.1% [at 3.88 µM]
O=C(O)[C@@H]1CN[C@@H](C(=O)O)C1 -22.5%
CC(CCCCC(=O)Nc1ccc(C(F)(F)F)cc1)NCCc1cnc[nH]1 (configuration not stated) -12.6%
Nc1ncnc2c1ncn2C1O[C@H](COP(=O)(O)O)[C@@H](O)[C@H]1O (some centres not stated) -4.32%
C[C@H](CCC(=O)O)C1CC[C@H]2C3CC[C@@H]4C[C@H](O)CC[C@]4(C)C3C[C@H](O)[C@]12C (some centres not stated) 48.9%
CC/C=C\C/C=C\C/C=C\CCCCCCCCCC(=O)O 4.31% [at 3.88 µM]
NC(C(=O)O)C(CC(=O)O)c1ccc(Cl)cc1 (configuration not stated) -15.8%
